Assay outcomes as filed in PubChem BioAssay.
Shown are actives, neighbours in structure and some others; about 2.3% of the full set was active somewhere.
M18AAP inhibitor: blocks P. falciparum M18 aspartyl aminopeptidase. recombinant PfM18AAP, H-Glu-NHMec fluorogenic cleavage. inhibition, % at 7.35 µM. actives 1.2% (n = 290,000). AID 1822;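 active = inhibition above the campaign mean inhibition over all tested compounds plus 3 SD, cut at about 28% in these data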
Rce1 inh: blocks yeast Ras-converting enzyme; calls only; Q03530; yeast membranes, quenched prenylated peptide cleavage fluorescence; AID 2563; actives 0.27% (n = 290,000);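 active = fall in fluorescence gain of 50% or more versus controls, with final raw signal at or below 3038400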
Target sequence (Q03530 whole entry, looked up): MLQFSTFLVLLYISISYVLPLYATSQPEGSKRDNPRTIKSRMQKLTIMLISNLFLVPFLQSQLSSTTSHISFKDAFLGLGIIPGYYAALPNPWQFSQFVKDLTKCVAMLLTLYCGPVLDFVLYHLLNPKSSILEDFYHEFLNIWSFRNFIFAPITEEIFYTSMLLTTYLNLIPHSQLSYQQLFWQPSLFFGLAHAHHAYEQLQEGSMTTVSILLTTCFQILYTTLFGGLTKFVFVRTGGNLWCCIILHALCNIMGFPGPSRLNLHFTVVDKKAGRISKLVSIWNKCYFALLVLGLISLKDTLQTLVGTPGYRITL
FID counter: displaces DNA intercalator in HCV helicase counter-screen; AID 1845; inhibition, % at 7.9 µM; actives 0.17% (n = 290,000); DNA fluorescent intercalator displacement, fluorescence; in the data active = inhibition above about 37%;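 also: higher means more ethidium bromide displaced from hairpin DNA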
Kir21 block: blocks the mouse Kir2.1 inward-rectifier potassium channel. AID 1672. actives 0.85% (n = 310,000). P35561. HEK293-Kir2.1, FluxOR thallium flux fluorescence; active compounds read low. B-score at 10 µM;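 active = fluorescence ratio B-score at or below minus 3 SD of library scores, with starting-brightness B-score within 2 SD, cut at about -4.2 in these data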;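 also: channel flux triggered by added potassium and thallium sulfate stimulus; B-score of peak minus minimum fluorescence over baseline after thallium stimulus; more negative B-score means stronger Kir2.1 block with less thallium influx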
Each line names hits and unclear results; the compound was inactive in the other large screens.

CCn1c(CNc2ccc(Cl)cc2)nnc1SCC(=O)OC1CCCCC1	Kir21 block -6.62
COc1cc(C(=O)NCC(c2ccco2)N2CCOCC2)cc(OC)c1OC (configuration not stated)	none (no result: M18AAP inhibitor, FID counter)
CC(C)OC(=O)c1c(N)n(CCCN2CCOCC2)c2nc3ccccc3nc12	Rce1 inh active
O=C(CCl)N1CCN2C(=O)c3ccccc3C12c1ccc(Cl)cc1 (configuration not stated)	Kir21 block -4.6
O=C1ON=C(c2ccc(Cl)cc2)/C1=C/c1ccc(O)cc1	Kir21 block -6.1
NNC(=O)c1nn(-c2ccccc2)cc1O	M18AAP inhibitor 28.3
CC(=O)OC(C(=O)Nc1nccs1)c1ccccc1 (configuration not stated)	none
O=C1ON=C(c2ccccc2)/C1=C/c1ccccc1	none
Cc1ccc(C)c(N2CCN(C(=S)Nc3ccc4nc(N5CCN(C)CC5)cc(C)c4c3)CC2)c1	FID counter 46.7
Brc1cccc2sc(N3CCCC3)nc12	none
Cc1c(C)n(C)c2ccc(C(=O)NCCCN3CCN(c4ccc(F)cc4)CC3)cc12	Kir21 block -4.2
COc1cnn(Cc2ccccc2)c(=O)c1SCc1ccccc1	Kir21 block -4.7
CC1CCc2nc3ccc(S(=O)(=O)N4CCC(C(=O)NC(C)c5ccccc5)CC4)cc3c(C(=O)O)c2C1 (configuration not stated)	none
CCc1nnc(N/N=C/c2ccccc2F)n1N	M18AAP inhibitor 62
COc1ccc(Nc2nc(N3CCCCC3)nc3ccccc23)c(OC)c1	Kir21 block -7
CCc1nonc1NC(=O)c1oc2c(C)c(C)ccc2c1C	none
CC1CCCCC1Nc1nc2ccc(Cl)cc2n2cnnc12 (configuration not stated)	none
CCOC(=O)C1(CCOC)CCN(C(=O)c2sccc2C)CC1	Rce1 inh active
CSC1=NC(C(Cl)(Cl)Cl)N=C(c2ccc(C)cc2)N1 (configuration not stated)	none
CC1CCN(Cc2c(C(=O)N/N=C/c3cccc(C(F)(F)F)c3)nnn2-c2nonc2N)CC1	Rce1 inh active
N=c1sccn1CC(=O)Nc1ccccc1Sc1ccccc1	Kir21 block -4.84
Cc1cc(O)c(C(C[N+](=O)[O-])c2ccc(Cl)cc2)c(=O)o1 (configuration not stated)	none
O=C(c1cc(-c2ccccc2)nc2ccccc12)N1CCN(c2ccccn2)CC1	Rce1 inh active
O=C(COc1ccccc1)NC1CCCc2ccccc21 (configuration not stated)	none
CC(C)n1c(Nc2ccccc2)nc2ccccc21	FID counter 91
Oc1ccccc1CN(Cc1ccco1)CC(O)COCc1ccc(Cl)cc1 (configuration not stated)	none
COc1ccc2cc(C(=O)C3CCCN(C(=O)c4cc(=O)n(C)c(=O)n4C)C3)ccc2c1 (configuration not stated)	Rce1 inh active
O=C(O)c1cccnc1SCc1cn2cc(Br)ccc2n1	none
Cc1nc(N)nc(N)c1CCCc1ccc(Cl)c(Cl)c1	Kir21 block -7.81 (no result: M18AAP inhibitor, FID counter)
Cc1ccc(C(=O)c2c3ccccc3[n+]([O-])n2CCO)cc1	Rce1 inh active (no result: M18AAP inhibitor, FID counter)
Cc1noc(N)c1C1(O)C(=O)Nc2c(Cl)cc(Cl)cc21 (configuration not stated)	none
Cc1ccc(NC(=O)CC2(CC(=O)O)CCCC2)c(C)c1	none
N#Cc1c(N2CCN(C(=O)c3ccccc3Cl)CC2)nc(-c2ccccc2)c2c1CCCC2	none
O=C(CCc1cccc(Cl)c1)N1CCCC(Nc2ccccc2)C1 (configuration not stated)	Kir21 block -6.9
Cc1ccc(COn2c(-c3ccc(Cl)cc3Cl)nc3ncccc32)cc1	Kir21 block -5.1
COc1ccc(-c2cn(Cc3ccc(C)cc3)nn2)cc1	none
Clc1ccc(CN=C(Nc2ccccc2)NC2CCCCC2)cc1	Kir21 block -5.2
CCOc1cc(C2CC(=O)N3CN(C4CCCCC4)CSC3=C2C#N)ccc1O (configuration not stated)	M18AAP inhibitor 31
Cc1cc(CN(C)Cc2ccc(OCC(O)CN(C)Cc3ccccc3)cc2)on1 (configuration not stated)	none
COc1cc2ccccc2cc1C(=O)Nc1ccc(C)cn1	none
Oc1ccccc1/C=N/Nc1nccnc1Cl	none
Cc1cccc(C(=O)NNC(=O)c2ccccc2Br)c1	none
COc1cc(CNCc2ccccn2)ccc1OCc1c(Cl)cccc1Cl	Kir21 block -8.8 (no result: Rce1 inh)
CCn1c(COc2ccccc2)nnc1SCC(=O)Nc1ccc(N2CCOCC2)cc1	none
CCOc1ccc(N)c(SSc2cc(OCC)ccc2N)c1	M18AAP inhibitor 43
Cc1ccc(C)c(N2CCN(CCCNC(=O)Cn3cccc3C(=O)c3ccccc3)CC2)c1	Kir21 block -5.4
O=C(CSc1n[nH]c(-c2cccnc2)n1)Nc1ccccc1C(F)(F)F	none (no result: Rce1 inh)
COCCOC(=O)c1c(C)n(C)c2ccc(OC(=O)N3CCOCC3)cc12	none
COc1cccc(-c2cc3nc4c(c(N5CCC6(CC5)OCCO6)n3n2)CCC4)c1	none (no result: Rce1 inh)
CCC(CC)C(=O)Nc1nnc(S(=O)(=O)Nc2ccccc2C)s1	none
O=C(Nc1ccc(Cl)cc1)C(Cl)C(=O)c1ccccc1 (configuration not stated)	Kir21 block -11
COc1cccc(CNCCNC(=O)c2nonc2N)c1	none
COc1ccc(C(CCNCc2ccc(N(C)C)cc2)c2ccccc2)cc1 (configuration not stated)	none
Cc1ccc(S(=O)(=O)N/N=C/c2ccccc2F)cc1[N+](=O)[O-]	none
CC1CCN(CCCOc2ccc(Br)cc2Cl)CC1	Kir21 block -7.61
COc1ccc(CN(CCC(c2ccc(F)cc2)C2CCOC(C)(C)C2)C(=O)c2ccco2)cc1 (configuration not stated)	none
Cc1cc(C)c2nc(N3CCN(C)CC3)c(C#N)cc2c1	none
COc1ccc(-c2cc(C(=O)N3CCN(c4ccccc4)CC3)c3ccccc3n2)cc1OC	none
Cc1ccc2nc(Br)c3c(c2c1)OC(CBr)C3 (configuration not stated)	none
c1ccc2c(c1)ncn2-c1ncnc2sc3c(c12)CCCC3	none
CCn1c(CCNC(=O)c2ccc(OC)cc2)nnc1SCc1ccc(Cl)c(Cl)c1	Kir21 block -6.5
Cc1nn(-c2ccccc2)c(Cl)c1CN(C(=O)CCl)c1ccc(Cl)cc1	none
O=C1CSC(=S)N1N1C(=O)c2cccc([N+](=O)[O-])c2C1=O	M18AAP inhibitor 43
CCN1CCC(Nc2ccnc3cc(Cl)ccc23)CC1	FID counter 49.8
CC(Nc1ccc(Cl)cc1)c1cc(Cl)ccc1O (configuration not stated)	Kir21 block -5.8
CCOC(=O)C1=C(c2ccccc2)N2CCN=C2S1	M18AAP inhibitor 32 (no result: Rce1 inh, Kir21 block)
OC(CNCc1ccccc1F)(c1ccc(F)cc1)c1ccc(F)cc1	none
CCOc1ccccc1CN1CCC(CO)(CCOc2ccccc2)CC1	FID counter 42
COC(=O)c1cc(C)sc1NC(=O)CSc1ncccn1	none
O=C(C[n+]1cc(-c2ccccc2)n2c1CCCCC2)c1ccc(Br)cc1	FID counter 42
